# The list is not random: actives were taken first. Their share in the collection is about 2.4%.
# WRN inhibitor: WRN helicase (human) inhibition; AID 651768; WRN helicase unwinding, fluorescent forked duplex, kinetic; 0.46% of 360,000 active; Potency, µM (doses to about 114 µM), actives largely listed as inhibitors; further: nearly all actives have a fitted effect of over 55% in size
#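 Kinetic fluorescence helicase assay: unwinding of a quenched forked DNA duplex (100 nM final) with 2 mM ATP final raises red fluorescence (525/598 nm). Compounds sat 15 min at room temperature with 20 nM WRN beforehand.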
# FEN1 inh-1: blocks human flap endonuclease 1; P39748; Recombinant FEN1 flap cleavage, fluorescence, 15 min; Potency, µM (series often up to 114 µM), usual class: inhibitors; 0.35% of 390,000 active; AID 588795; further: nearly all actives have a fitted effect of over 65% in size
#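 Nuclease activity of 10 nM FEN1 was measured after 15 min of room-temperature exposure to titrated compounds, by adding 50 nM flap substrate and reading plates at 0 and 15 min.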
# POLB inh: DNA polymerase beta (human) inhibition. Pol beta primer extension/strand displacement, fluorescence kinetic. Potency, µM (top dose mostly 114 µM), hits mostly inhibitors. 1.3% of 340,000 active
#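 Homogeneous kinetic assay of primer extension and strand displacement by 10 nM Pol beta, preincubated 15 min at room temperature with compound before 50 nM substrate (final) was added. Read at 0 and 10 min; four-parameter Hill fit.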
# Pol eta inh-1: blocks human DNA polymerase eta activity | Potency, µM (top dose mostly 114 µM), usual class: inhibitors | Q9Y253 | recombinant Pol eta, fluorescent DNA replication assay | 1.2% of 390,000 active
#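 Pol eta at 10 nM preincubated with compounds 15 min at room temperature; reaction started with fluorescent substrate (50 nM final) and read kinetically at 0 and 10 min.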
# Pol iota inh: DNA polymerase iota (human) inhibition. Pol iota fluorescent replication assay, 10 min. Potency, µM (titrated, usually from 115 µM), actives largely listed as inhibitors. 1% of 390,000 active. AID 588590
# Target sequence (Q9UNA4 whole entry, looked up): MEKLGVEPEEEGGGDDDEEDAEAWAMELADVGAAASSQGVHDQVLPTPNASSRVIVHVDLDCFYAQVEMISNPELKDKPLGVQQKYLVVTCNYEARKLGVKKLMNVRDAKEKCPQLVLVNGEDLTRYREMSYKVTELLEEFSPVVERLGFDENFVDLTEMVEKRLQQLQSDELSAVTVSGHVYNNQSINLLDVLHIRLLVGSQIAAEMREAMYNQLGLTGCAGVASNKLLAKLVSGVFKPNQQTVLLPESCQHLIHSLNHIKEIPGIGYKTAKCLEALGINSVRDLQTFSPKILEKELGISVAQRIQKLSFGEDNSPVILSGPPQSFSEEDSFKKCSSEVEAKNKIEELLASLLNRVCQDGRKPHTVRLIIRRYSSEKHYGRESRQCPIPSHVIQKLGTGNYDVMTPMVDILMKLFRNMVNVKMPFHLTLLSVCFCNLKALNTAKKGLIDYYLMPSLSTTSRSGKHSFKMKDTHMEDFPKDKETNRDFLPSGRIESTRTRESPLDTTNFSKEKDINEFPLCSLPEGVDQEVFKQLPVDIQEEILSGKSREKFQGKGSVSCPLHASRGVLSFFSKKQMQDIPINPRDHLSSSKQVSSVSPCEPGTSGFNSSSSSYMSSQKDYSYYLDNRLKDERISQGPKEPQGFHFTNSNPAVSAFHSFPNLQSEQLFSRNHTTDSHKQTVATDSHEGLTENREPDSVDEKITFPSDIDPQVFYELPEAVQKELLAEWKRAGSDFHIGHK
#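 Fluorescent replication assay read twice, at 0 min and 10 min after adding 50 nM (final) substrate. Enzyme (10 nM) and compounds were first incubated 15 min at room temperature; enzyme-free buffer wells were negative controls.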
# Pol kappa inh-1: DNA polymerase kappa (human) inhibition. Q9UBT6. purified Pol kappa, fluorescent DNA synthesis assay, 10 min. Potency, µM (series often up to 107 µM), most hits filed as inhibitors. 0.53% of 400,000 active. AID 588579
#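 Activity was followed as the change in fluorescence between reads at 0 and 10 min after starting the reaction with 50 nM substrate. Beforehand, 10 nM polymerase had been preincubated with compound for 15 min at room temperature.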
# GALK confirm: galactokinase (human) inhibition, confirmation | AID 2015 | purified GALK, Kinase-Glo ATP depletion luminescence | 70% of 150 active | Potency, µM (titrated, usually from 115 µM), hits mostly inhibitors | shares compounds with Pol eta inh-1
# GALK redox cs: redox cycling activity in phenol red-HRP assay; shares compounds with Pol eta inh-1; Phenol red-HRP H2O2 redox cycling, absorbance 600 nm; Potency, µM (titrated, usually from 115 µM), most hits filed as inhibitors; 40% of 150 active; AID 2035
# HEK293 tox: counter-screen for GALK inhibitors: HEK293 cell cytotoxicity. 10% of 170 active. AID 2547. HEK-293 viability, ATP luminescence (CellTiter-Glo), 24/48 h. Potency, µM (doses to about 46.1 µM), most hits filed as inhibitors. shares compounds with Pol eta inh-1
# Pol kappa inh-2: confirmation of human DNA polymerase kappa inhibitors. purified Pol-kappa, fluorescent strand-displacement substrate. shares compounds with Pol eta inh-1. 76% of 920 active. Potency, µM, usual class: inhibitors
# Pol eta inh-2: confirmation of human DNA polymerase eta inhibitors; shares compounds with Pol eta inh-1; Pol eta primer extension, TAMRA/BHQ fluorescence, 10 min; Potency, µM, hits mostly inhibitors; 64% of 2,600 active; AID 720502
# FEN1 inh-2: FEN1 inhibition, cherry-pick retest | shares compounds with FEN1 inh-1 | FEN1 flap cleavage, TAMRA/BHQ2 fluorogenic DNA substrate | Potency, µM, hits mostly inhibitors | 79% of 880 active; further: nearly all actives have a fitted effect of over 60% in size
# A number is an active result; 0 = inactive; ? = inconclusive; - = no result shown; [ ] = dose if it differs, or a comment. The call rests on the fitted dose curve; in most records, active means well fitted curve in the direction sought with a large enough effect; inconclusive means small, poorly fitted or top-dose-only effect, or another doubt; inactive means no such curve, though single readings can be large; an effect the other way counts as inactive or inconclusive.
SMILES,WRN inhibitor,FEN1 inh-1,POLB inh,Pol eta inh-1,Pol iota inh,Pol kappa inh-1,Pol eta inh-2,FEN1 inh-2,others
COC(=O)C[C@@H]1OC[C@H](C(C)C)N1S(=O)(=O)c1ccc(C)cc1,0,-,-,-,-,-,-,-,
Cc1ccc(-c2nn(-c3ccccc3)cc2/C=C2\SC(=S)N(CC(=O)O)C2=O)cc1,0,0,0,?,?,0,-,-,GALK confirm=42µM;GALK redox cs=0;HEK293 tox=0
O=[N+]([O-])c1ccc(C=NNc2ccc(S(=O)(=O)O)cc2)cc1,0[11.6 µM],0,-,22µM,?,0,48,-,
CCc1ccc(S(=O)(=O)Nc2cc(SCC(=O)O)c(O)c3ccccc23)cc1,45µM,?,?,50µM,5.6µM,?,?,60,
Cc1cc(NC(=O)/C=C/c2ccco2)ccc1NC(=O)c1ccccc1,0,0,0,0,0,0,-,-,
CC1=C2C(CCS2(=O)=O)CC2(C1)C(=O)OC(C)(C)OC2=O (configuration not stated),0,0,?,79.4µM,?,?,?,-,
CCN1C(=O)[C@H]2[C@@H](c3ccc(OC)cc3)N[C@]3(CCCN(Cc4ccc(C(F)(F)F)cc4)C3=O)[C@H]2C1=O,0,-,-,0,-,-,-,-,
CCC(=O)Nc1nnc(SCc2cc(=O)c3cc(C)ccc3[nH]2)s1,-,0,0,0,0,0,-,-,
O=C(COC(=O)c1ccc([N+](=O)[O-])o1)Nc1ncc(Cl)cc1Cl,?,?,-,22µM,?,0,?,11,
O=c1ccc2[n+]([O-])c3ccc(O)cc3oc-2c1,0,40µM,63µM,0,25µM,?,-,60,Pol kappa inh-2=24
Cc1ccccc1OCC(=O)NCC(c1ccc(Cl)cc1)N1CCOCC1 (configuration not stated),-,0,0,0,0,0,-,-,
CC1(C)CC(=O)C2=C(C1)NC(Nc1nc3ccccc3o1)=NC21CCCC1,0,0,0,0,0,0,-,-,GALK confirm=?;GALK redox cs=0;HEK293 tox=0
N#Cc1cc(N2CCCCC2)c([N+](=O)[O-])cc1C#N,0,0,0,0,0,0,-,-,
COc1cc(-c2[nH]nc3c2C(c2ccoc2)C(C#N)=C(N)O3)cc(OC)c1OC (configuration not stated),0,0,17.8µM,?,?,?,?,-,
Cn1nc(-c2ccc(OCC(=O)Nc3ccc(Cl)cc3)cc2)c2ccccc2c1=O,-,?,7.9µM,0,0,0,-,34,Pol kappa inh-2=42
Cc1cc(Cl)n2c(nc3cc(F)c(F)cc32)c1C#N,0[11.6 µM],0,50µM,56µM,6.3µM,0,?,-,
C=CC1=C(C(=O)O)N2C(=O)C(NC(=O)Cc3ccccc3)C2SC1 (configuration not stated),?,0,?,22.4µM,12.6µM,79.4µM,67.5,-,
O=C(COc1ccc([N+](=O)[O-])cc1)Nc1nnc(-c2cccnc2)s1,0,?,15.8µM,39.8µM,17.8µM,?,?,-,Pol kappa inh-2=47.4
O=C(Nc1ccccc1-c1ccccc1)c1ccccc1,0,0,0,0,0,0,-,-,
O=S(=O)(Nc1nc2ccccc2s1)c1cc(F)ccc1F,0,0,0,0,0,0,-,-,
CN(C)CCNC(=O)c1cccc2ccc(-c3ccc(-c4ccccc4)cc3)nc12,0,?,-,0,0,0,-,-,
COc1ccc(C(=O)Nc2ccc(NC(=O)c3ccco3)cc2)cc1,0,0,0,0,0,0,-,-,
CCOC(=O)C1=CCN(S(=O)(=O)c2ccccc2Cl)C1c1cccc(C)c1 (configuration not stated),0,-,-,-,-,-,-,-,
Oc1ccc(N=Nc2ccccc2-c2nn[nH]n2)c(O)c1,0[11.6 µM],?,32µM,22µM,0,0,54,38,
O=C(O)c1ccccc1NC(=O)C1CCN(S(=O)(=O)c2ccc3c(c2)OCCO3)CC1,0,-,-,0,-,-,-,-,
SMILES,WRN inhibitor,FEN1 inh-1,POLB inh,Pol eta inh-1,Pol iota inh,Pol kappa inh-1,Pol eta inh-2,FEN1 inh-2,others
O=c1c(=O)n(Cc2ccc(Cl)cc2)ccn1Cc1ccc(F)cc1,-,0,0,0,0,0,-,-,
CC1=CN2C(=N)/C(=C/c3ccc([N+](=O)[O-])o3)C(=O)N=C2S1,32µM,56µM,18µM,4µM,16µM,32µM,60,67,
Cc1cnc2c(C)ccc(C)c2c1/C=C/c1ccc(N(C)C)cc1,-,0,-,-,0,0,-,-,
NC(=O)c1ccc(N=Cc2ccc([N+](=O)[O-])s2)cc1,0,?,?,32µM,50µM,0,?,6.7,
CC[N+](CC)(CC)CCCCOc1ccc2c(c1)C(=O)c1cc(OCCCC[N+](CC)(CC)CC)ccc1-2,50µM,13µM,0,?,?,0,?,21,
NC(=O)CC[C@@H]1NC(=O)[C@H](CO)NC(=O)c2cc([N+](=O)[O-])cc(I)c2OCC[C@@H](C(N)=O)NC1=O,0,0,0,0,0,0,-,-,
O=C(O)/C=C/c1cn(-c2ccccc2)nc1-c1ccc(-c2ccc([N+](=O)[O-])cc2)o1,50µM,?,28µM,32µM,?,0,85,76,
CCCCN(CC)CCCNC(=O)c1cc2c(-c3ccc(OC)c(OC)c3)nn(C)c2s1,0,35µM,3.5µM,?,?,0,-,34,
Fc1cccc(-c2nn[nH]n2)c1,0,0,0,0,0,0,-,-,
Cc1cc(CNC[C@H]2O[C@@H](n3ccc(N)nc3=O)[C@H](O)[C@@H]2O)no1,0,-,-,0,-,-,-,-,
O=C1/C(=C\c2ccco2)SC(=S)N1C1CCS(=O)(=O)C1 (configuration not stated),0,0,40µM,?,20µM,?,?,-,
O=C(CSc1nnc(-c2ccncc2)n1-c1ccccc1)Nc1ccc(C(=O)O)cc1,0,0,0,0,0,0,-,-,
O=c1cc(-c2ccc(O)c(-c3c(O)cc(O)c4c(=O)cc(-c5ccc(O)cc5)oc34)c2)oc2cc(O)cc(O)c12,?,45µM,0,18µM,32µM,79µM,34,48,
COc1ccc(CNc2ncnc3c2[nH]c2ccccc23)cc1,0,?,0,0,?,0,-,-,
